Holding throughout (test): PBM; 200 nM protein, PBS
Common to all, as to conditions: dsDNA, one strand shown

Test [1] concerns the target NKX2-5 (Homo sapiens, UniProt P52952 125-210, R139K).
Test [2] addresses T1, VENTX (Homo sapiens, UniProt O95231 78-163, R121Q).
T1 sequence: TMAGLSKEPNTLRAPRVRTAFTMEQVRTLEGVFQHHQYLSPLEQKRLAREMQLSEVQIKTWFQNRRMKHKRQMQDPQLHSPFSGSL

For test [3], the target named is T2, VENTX (Homo sapiens, UniProt O95231 78-163).
T2 sequence: T1 sequence with Q44R

Test [4] addresses T3, VENTX (Homo sapiens, UniProt O95231 78-163, Y115F).
T3 sequence: T1 sequence with Y38F, Q44R

Test [5] deals with T4, NKX2-6 (Homo sapiens, UniProt A6NCS4 118-204).
T4 sequence: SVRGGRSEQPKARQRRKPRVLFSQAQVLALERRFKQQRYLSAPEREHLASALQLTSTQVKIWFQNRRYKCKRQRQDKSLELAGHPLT

Test [6] has as its target T5, NKX2-6 (Homo sapiens, UniProt A6NCS4 118-204, F151L).
T5 sequence: T4 sequence with F34L

Test [7] addresses NKX3-2 (Homo sapiens, UniProt P78367 192-278, P234S).
The target of test [8] is NKX2-5 (Homo sapiens, UniProt P52952 125-210).
Sequence of NKX2-5 (Homo sapiens, UniProt P52952 125-210) (P52952 125-210): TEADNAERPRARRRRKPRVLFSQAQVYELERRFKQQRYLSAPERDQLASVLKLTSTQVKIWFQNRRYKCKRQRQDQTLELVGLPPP
The target of test [9] is NKX3-2 (Homo sapiens, UniProt P78367 192-278).
Sequence of NKX3-2 (Homo sapiens, UniProt P78367 192-278) (P78367 192-278): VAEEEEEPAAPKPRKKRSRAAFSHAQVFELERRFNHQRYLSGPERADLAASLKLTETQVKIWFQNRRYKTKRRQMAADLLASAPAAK
Test [10] concerns the target T6, NKX2-4 (Homo sapiens, UniProt Q9H2Z4 175-261, P217L).
T6 sequence: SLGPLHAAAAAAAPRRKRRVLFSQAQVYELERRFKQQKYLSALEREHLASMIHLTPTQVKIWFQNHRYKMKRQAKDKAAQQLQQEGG

Test [11] concerns the target T7, NKX2-4 (Homo sapiens, UniProt Q9H2Z4 175-261, T231S).
T7 sequence: T6 sequence with L43P, T57S

In test [12] the target is T8, NKX2-4 (Homo sapiens, UniProt Q9H2Z4 175-261).
T8 sequence: T6 sequence with L43P

Test [13] concerns the target T9, NKX2-6 (Homo sapiens, UniProt A6NCS4 118-204, R150C).
T9 sequence: T4 sequence with R33C

Test [14] deals with T10, NKX2-4 (Homo sapiens, UniProt Q9H2Z4 175-261, R246Q).
T10 sequence: T6 sequence with L43P, R72Q

Changes are numbered by the printed parent chain.

Sequence of NKX2-5 (Homo sapiens, UniProt P52952 125-210, R139K) (P52952 125-210 R139K): as the sequence (P52952 125-210) above, with R15K counted along it
Sequence of NKX3-2 (Homo sapiens, UniProt P78367 192-278, P234S) (P78367 192-278 P234S): as the sequence (P78367 192-278) above, with P43S counted along it

Turning to CCGACGCC, the binding signal was 8.82 upbm affinity estimate (log intensity, higher = more binding, comparable within an allelic series) with NKX2-5 [1]; 8.14 upbm affinity estimate (log intensity, higher = more binding, comparable within an allelic series) with VENTX [2]; 8.37 upbm affinity estimate (log intensity, higher = more binding, comparable within an allelic series) with VENTX [3]; 8.23 upbm affinity estimate (log intensity, higher = more binding, comparable within an allelic series) in the test with VENTX [4]; 8.94 upbm affinity estimate (log intensity, higher = more binding, comparable within an allelic series) with NKX2-6 [5]; 9.35 upbm affinity estimate (log intensity, higher = more binding, comparable within an allelic series) with NKX2-6 [6]. Moreover, the binding signal is 10.5 upbm affinity estimate (log intensity, higher = more binding, comparable within an allelic series) in the test with NKX3-2 [7]; 8.73 upbm affinity estimate (log intensity, higher = more binding, comparable within an allelic series) with NKX2-5 [8]; 10.5 upbm affinity estimate (log intensity, higher = more binding, comparable within an allelic series) in the test with NKX3-2 [9].
Turning to CACTTGAA, the binding signal is 13.2 upbm affinity estimate (log intensity, higher = more binding, comparable within an allelic series) in the test with NKX2-5 [1]; 12.8 upbm affinity estimate (log intensity, higher = more binding, comparable within an allelic series) with NKX2-4 [10]; 13.3 upbm affinity estimate (log intensity, higher = more binding, comparable within an allelic series) with NKX2-4 [11]; 12.7 upbm affinity estimate (log intensity, higher = more binding, comparable within an allelic series) with NKX2-4 [12]; 12.2 upbm affinity estimate (log intensity, higher = more binding, comparable within an allelic series) in the test with NKX2-6 [13]; 13.9 upbm affinity estimate (log intensity, higher = more binding, comparable within an allelic series) in the test with NKX2-6 [5]. Further, the binding signal in the test with NKX2-4 [14] was 13.5 upbm affinity estimate (log intensity, higher = more binding, comparable within an allelic series); with NKX2-6 [6], 11.4 upbm affinity estimate (log intensity, higher = more binding, comparable within an allelic series); in the test with NKX2-5 [8], 13.2 upbm affinity estimate (log intensity, higher = more binding, comparable within an allelic series).
With AGTCCGGG, the binding signal in the test with NKX2-5 [1] is 9.14 upbm affinity estimate (log intensity, higher = more binding, comparable within an allelic series); with NKX2-4 [10] it was 9.61 upbm affinity estimate (log intensity, higher = more binding, comparable within an allelic series); with NKX2-4 [11] it was 9.48 upbm affinity estimate (log intensity, higher = more binding, comparable within an allelic series); with NKX2-4 [12] it was 9.52 upbm affinity estimate (log intensity, higher = more binding, comparable within an allelic series); with NKX2-4 [14], 9.63 upbm affinity estimate (log intensity, higher = more binding, comparable within an allelic series); with NKX2-5 [8], 9.09 upbm affinity estimate (log intensity, higher = more binding, comparable within an allelic series).
For ATCGGTGG, the binding signal was 8.85 upbm affinity estimate (log intensity, higher = more binding, comparable within an allelic series) with NKX2-5 [1]; 9.32 upbm affinity estimate (log intensity, higher = more binding, comparable within an allelic series) with NKX2-4 [10]; 9.63 upbm affinity estimate (log intensity, higher = more binding, comparable within an allelic series) with NKX2-4 [11]; 9.38 upbm affinity estimate (log intensity, higher = more binding, comparable within an allelic series) with NKX2-4 [12]; 9.32 upbm affinity estimate (log intensity, higher = more binding, comparable within an allelic series) with NKX2-4 [14]; 8.79 upbm affinity estimate (log intensity, higher = more binding, comparable within an allelic series) with NKX2-5 [8].
As for AAGTGCCC, the binding signal is 12.4 upbm affinity estimate (log intensity, higher = more binding, comparable within an allelic series) with NKX2-5 [1]; 12.5 upbm affinity estimate (log intensity, higher = more binding, comparable within an allelic series) with NKX2-4 [10]; 12.8 upbm affinity estimate (log intensity, higher = more binding, comparable within an allelic series) with NKX2-4 [11]; 12.3 upbm affinity estimate (log intensity, higher = more binding, comparable within an allelic series) with NKX2-4 [12]; 11.6 upbm affinity estimate (log intensity, higher = more binding, comparable within an allelic series) in the test with NKX2-6 [13]; 13 upbm affinity estimate (log intensity, higher = more binding, comparable within an allelic series) with NKX2-4 [14]. For the same sequence, the binding signal was 10.8 upbm affinity estimate (log intensity, higher = more binding, comparable within an allelic series) with NKX2-6 [6]; 12.9 upbm affinity estimate (log intensity, higher = more binding, comparable within an allelic series) with NKX3-2 [7]; 12.4 upbm affinity estimate (log intensity, higher = more binding, comparable within an allelic series) with NKX2-5 [8]; 12.9 upbm affinity estimate (log intensity, higher = more binding, comparable within an allelic series) with NKX3-2 [9].
In the case of ATACTTGA, the binding signal is 12.4 upbm affinity estimate (log intensity, higher = more binding, comparable within an allelic series) in the test with NKX2-5 [1]; 12.6 upbm affinity estimate (log intensity, higher = more binding, comparable within an allelic series) with NKX2-4 [10]; 13 upbm affinity estimate (log intensity, higher = more binding, comparable within an allelic series) with NKX2-4 [11]; 12.5 upbm affinity estimate (log intensity, higher = more binding, comparable within an allelic series) in the test with NKX2-4 [12]; 11.6 upbm affinity estimate (log intensity, higher = more binding, comparable within an allelic series) with NKX2-6 [13]; 13.5 upbm affinity estimate (log intensity, higher = more binding, comparable within an allelic series) with NKX2-6 [5]. The binding signal is 13.2 upbm affinity estimate (log intensity, higher = more binding, comparable within an allelic series) in the test with NKX2-4 [14]; 10.7 upbm affinity estimate (log intensity, higher = more binding, comparable within an allelic series) with NKX2-6 [6]; 12.3 upbm affinity estimate (log intensity, higher = more binding, comparable within an allelic series) in the test with NKX2-5 [8].
As to ACTTGAGA, the binding signal was 12.3 upbm affinity estimate (log intensity, higher = more binding, comparable within an allelic series) in the test with NKX2-5 [1]; 12.6 upbm affinity estimate (log intensity, higher = more binding, comparable within an allelic series) with NKX2-4 [10]; 12.9 upbm affinity estimate (log intensity, higher = more binding, comparable within an allelic series) in the test with NKX2-4 [11]; 12.4 upbm affinity estimate (log intensity, higher = more binding, comparable within an allelic series) with NKX2-4 [12]; 13.1 upbm affinity estimate (log intensity, higher = more binding, comparable within an allelic series) in the test with NKX2-4 [14]; 10.7 upbm affinity estimate (log intensity, higher = more binding, comparable within an allelic series) with NKX2-6 [6]. Also, the binding signal with NKX2-5 [8] is 12.2 upbm affinity estimate (log intensity, higher = more binding, comparable within an allelic series).
With GCGACGCC, the binding signal in the test with NKX2-5 [1] is 8.87 upbm affinity estimate (log intensity, higher = more binding, comparable within an allelic series); with VENTX [2], 8.02 upbm affinity estimate (log intensity, higher = more binding, comparable within an allelic series); with VENTX [3], 8.21 upbm affinity estimate (log intensity, higher = more binding, comparable within an allelic series); in the test with VENTX [4] it was 8.16 upbm affinity estimate (log intensity, higher = more binding, comparable within an allelic series); with NKX2-5 [8] it was 8.83 upbm affinity estimate (log intensity, higher = more binding, comparable within an allelic series).

The values are drawn from publication PMC11006913.
